The source of these data is PubChem BioAssay.

The inhibition is the relative decrease from the control value, in per cent.

Records with an inconclusive call do not appear. The source made the active and inactive calls.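 How the source made its calls, unless noted: active means percent response above 42, roughly 3 SD of non-fluorescent test compounds; inactive means the rest.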

Assay [1] is described as follows: yeast TOR pathway RPL19A-GFP modulators, primary screen, cell-based, S. cerevisiae, multiplex flow cytometry (AID 1862; in the data active means percent of DMSO control GFP below about 86%;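 further: lower values mimic rapamycin by blocking the RPL19A rise seen in DMSO cells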). The conditions noted are these: S. cerevisiae RPL19A-GFP strain, flow cytometry fluorescence, 3 h; at 10 µM; stronger effect = lower value.
A short description of assay [2]: modulators of MEP2-GFP levels in yeast, primary screen, S. cerevisiae, multiplex flow cytometry (AID 1867;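 active means GFP response, as percent of the DMSO control, above the screen-wide mean plus 3 SD, about 139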;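 further: median GFP channel fluorescence of barcode-gated MEP2-GFP cells measured by flow cytometry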). The conditions noted are these: S. cerevisiae MEP2-GFP strain, 3 h, at 10 µM, stronger effect = higher value, 100% means same as DMSO wells.
The nature of assay [3]: modulators of CIT2-GFP expression in yeast, primary screen, S. cerevisiae, GFP fusion, multiplex flow cytometry (AID 1870;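 active means percent response above a set limit, the screen-wide mean plus 3 SD, cut at about 130% in these data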;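 further: barcoded CIT2-GFP strain pooled with four other GFP strains with rapamycin as positive control; median GFP fluorescence per well over plate mean of DMSO wells so 100% = DMSO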). The following applies: 3 h, at 10 µM, stronger effect = higher value. A general note: In flow cytometry, cells or beads pass a laser one at a time.
Assay [4] in a line: modulators of LAP4-GFP expression in yeast, primary screen, S. cerevisiae, multiplex flow cytometry (AID 1873;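 active means GFP signal, as percent of the solvent control, above the screen mean plus 3 SD, about 149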). The following applies: 3 h, at 10 µM, stronger effect = higher value.
Assay [5] in a line: modulators of AGP1-GFP expression in yeast TOR pathway, primary screen, cell-based, multiplex flow cytometry, S. cerevisiae (AID 1887;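 active means GFP signal above the screen-wide mean plus 3 SD, that is over about 124.5% of the solvent control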;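 further: AGP1-GFP fusion strain of S. cerevisiae within a five-strain barcoded multiplex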). The following applies: 3 h, at 10 µM, stronger effect = higher value.
Assay [6] is described as follows: inhibitors of CD8+ T cell-vesicle binding, pilot screen, LFA-1/ICAM-1 modulator project, MLPCN validation set, flow cytometry (AID 2523;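 active means response below a set limit, under 55% cells CD8-positive and vesicle-bound, and CD8 cells' 90th-percentile brightness under 279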;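 on vesicle binding response: mean PE anti-B7-1 fluorescence of CD8+ cells relative to row control; 100% = QL9-loaded vesicles with DMSO vehicle in the same plate row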). The following applies: 2C mouse CD8+ T cells, at 7 µM, stronger effect = lower value; double positive events: measured here: CD8+/vesicle+ event percentage.
For assay [7], the target named is Integrin beta-1 (Homo sapiens) + Integrin alpha-4 (Homo sapiens) (UniProt P13612+P05556). Description: inhibition of HUTS-21 binding to VLA-4, pilot screen, VLA-4 allosteric modulator project, U937 cells, HUTS-21 mAb, flow cytometry, validation set (AID 2674;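 active means inhibition above 50%, about 3 SD of the validation set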;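 further: antibody binding induced by the VLA-4 ligand LDV present at three times its Kd; 0% = LDV ligand with antibody and no compound and 100% = antibody without LDV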). The conditions noted are these: HUTS-21 LIBS mAb binding, at 6.7 µM, stronger effect = higher value, binding induced by LDV ligand.

Assay [8] is described as follows: superoxide lowering in aged yeast cells, pilot screen, validation compound set (AID 2706;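 active means superoxide response below 65% of plate, a cut near 3 SD across the whole screen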;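 further: yeast exposed to compound for one week at 30 degrees C before staining; 100% = mean of all compound wells on the same plate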). The following applies: S. cerevisiae aging, superoxide DHE fluorescence; at 10 µM; stronger effect = lower value.
In assay [9] the target is Beta-adrenergic receptor kinase 1 (Homo sapiens) (UniProt P25098). Description: GRK2 binders displacing RNA aptamer, biochemical, validation, human GRK2, bead flow cytometry (AID 488806;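 active means aptamer binding inhibition above 30%, about 3 SD of noise from non-fluorescent compounds; inactive means inhibition at or below 30%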). The conditions noted are these: bead-bound GRK2, FAM-aptamer displacement, at 10 µM, stronger effect = higher value.
Assay [10] addresses Beta-2 adrenergic receptor (Homo sapiens) (UniProt P07550). Description: beta2AR agonists driving receptor internalization, pilot screen, cell-based, FAP fluorogen, flow cytometry, validation set (AID 504459).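 Further: agonist-driven loss of surface beta2AR via internalization measured by FAP dye flow cytometry.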 The conditions noted are these: Am2.2-beta2AR cells, FAP surface receptor flow cytometry; at 10 µM; stronger effect = higher value.
The target of assay [11] is AP-2 complex subunit beta (Homo sapiens) (UniProt P63010). The assay can be described thus: inhibitors of arrestin peptide binding to AP2, pilot screen, biochemical, validation set, GST-AP2 beads, flow cytometry (AID 504541;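 active means inhibition above 54%, about 3 SD of non-fluorescent compounds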;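 further: AP2 carries R879A mutation and is captured from E. coli lysate; bead-bound FITC arrestin peptide fluorescence measuring arrestin peptide binding to AP2; 0% = DMSO wells and 100% = excess unlabeled arrestin peptide control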). The conditions noted are these: FITC arrestin peptide, at 10 µM, stronger effect = higher value, AP2 beta2 appendage fragment, R879A mutant.
Assay [12] in a line: yeast V-ATPase proton transport modulators, S. cerevisiae, pHLuorin, HTS validation (AID 504600; in the data active means response above about 15%;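 further: plate controls were DMSO for no effect and reference compound for full effect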). The following applies: S. cerevisiae pHLuorin cytosolic pH, at 10 µM, stronger effect = higher value.
The subject of assay [13] is anti-desmoglein-3 scFv antibody binding to human DSG3. Description: inhibitors of anti-DSG3 scFv binding to DSG3, pilot screen, biochemical, validation compound set, bead-based, flow cytometry (AID 588368;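 active means binding below the plate cutoff, the plate median minus 3 SD, with a reading above zero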;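 further: signal is the median channel fluorescence of bead-bound GFP antibody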). The following applies: Protein G beads, DSG3-Fc, scFv-GFP binding, at 10 µM, stronger effect = lower value.
Assay [14] is described as follows: inhibitors of fungal efflux pumps CDR1, CDR2, MDR1, pilot screen, validation compound set, multiplex, phenotypic (AID 588506;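 active means efflux inhibition above 0.42, the validation set average plus 4 SD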;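 further: Nile Red retained in cells so higher fluorescence means more efflux inhibition; 0 = negative control wells and 1 = enniatin B 25 µM full block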). The conditions noted are these: S. cerevisiae pump-expressing triplex, Nile Red efflux flow cytometry; at 10 µM; stronger effect = higher value; the pumps come from Candida albicans.
Assay [15] deals with ATP-binding cassette sub-family B member 6 (Homo sapiens) (UniProt Q9NP58). Description: ABCB6 transporter inhibitors, pilot screen, K562-ABCB6 cells, flow cytometry, validation set (AID 588550;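 active means inhibition above the screen-wide mean plus 3 SD, about 51%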;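 further: 0% = DMSO wells and 100% = benzethonium chloride 70 µM positive control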). The conditions noted are these: K562-ABCB6 porphyrin accumulation, 1 h, at 10 µM, stronger effect = higher value.
The nature of assay [16]: promoters of myeloid differentiation in arrested cells, primary screen, cell-based, GFP/MAC1 double positive, flow cytometry, validation set (AID 588685;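 active means differentiation response of at least 50%, scaled between solvent and reference control, from cells with both markers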;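 further: compound exposure lasts four days before antibody staining and flow analysis; 0% = DMSO wells and 100% = 5 µM fulvestrant positive control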). The following applies: ER-HoxA9 marrow cells, stronger effect = higher value, normalized: vehicle 0, fulvestrant 100.

Integrin beta-1 (Homo sapiens) + Integrin alpha-4 (Homo sapiens), sequence (P05556 whole entry, looked up): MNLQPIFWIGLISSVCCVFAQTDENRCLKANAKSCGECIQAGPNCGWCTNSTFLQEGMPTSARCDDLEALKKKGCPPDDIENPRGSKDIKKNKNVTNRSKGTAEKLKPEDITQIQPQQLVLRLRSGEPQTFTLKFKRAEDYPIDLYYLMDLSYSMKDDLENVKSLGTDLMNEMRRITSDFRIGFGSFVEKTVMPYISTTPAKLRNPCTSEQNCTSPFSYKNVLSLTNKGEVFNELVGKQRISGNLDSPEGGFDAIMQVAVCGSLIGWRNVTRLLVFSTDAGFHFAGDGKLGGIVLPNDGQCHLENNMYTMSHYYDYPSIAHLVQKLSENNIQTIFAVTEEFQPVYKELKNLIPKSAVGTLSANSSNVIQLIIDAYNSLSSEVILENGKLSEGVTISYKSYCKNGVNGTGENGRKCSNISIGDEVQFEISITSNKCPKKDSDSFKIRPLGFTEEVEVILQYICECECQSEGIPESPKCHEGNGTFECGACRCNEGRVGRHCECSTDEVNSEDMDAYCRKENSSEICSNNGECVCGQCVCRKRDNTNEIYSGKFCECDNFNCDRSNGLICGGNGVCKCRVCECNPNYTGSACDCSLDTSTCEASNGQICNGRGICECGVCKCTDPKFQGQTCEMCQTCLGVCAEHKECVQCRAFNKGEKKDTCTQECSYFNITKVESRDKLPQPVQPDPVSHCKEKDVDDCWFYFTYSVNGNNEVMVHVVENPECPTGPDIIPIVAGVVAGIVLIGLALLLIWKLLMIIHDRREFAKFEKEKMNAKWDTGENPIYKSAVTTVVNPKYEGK
Integrin beta-1 (Homo sapiens) + Integrin alpha-4 (Homo sapiens), sequence (P13612 whole entry, looked up): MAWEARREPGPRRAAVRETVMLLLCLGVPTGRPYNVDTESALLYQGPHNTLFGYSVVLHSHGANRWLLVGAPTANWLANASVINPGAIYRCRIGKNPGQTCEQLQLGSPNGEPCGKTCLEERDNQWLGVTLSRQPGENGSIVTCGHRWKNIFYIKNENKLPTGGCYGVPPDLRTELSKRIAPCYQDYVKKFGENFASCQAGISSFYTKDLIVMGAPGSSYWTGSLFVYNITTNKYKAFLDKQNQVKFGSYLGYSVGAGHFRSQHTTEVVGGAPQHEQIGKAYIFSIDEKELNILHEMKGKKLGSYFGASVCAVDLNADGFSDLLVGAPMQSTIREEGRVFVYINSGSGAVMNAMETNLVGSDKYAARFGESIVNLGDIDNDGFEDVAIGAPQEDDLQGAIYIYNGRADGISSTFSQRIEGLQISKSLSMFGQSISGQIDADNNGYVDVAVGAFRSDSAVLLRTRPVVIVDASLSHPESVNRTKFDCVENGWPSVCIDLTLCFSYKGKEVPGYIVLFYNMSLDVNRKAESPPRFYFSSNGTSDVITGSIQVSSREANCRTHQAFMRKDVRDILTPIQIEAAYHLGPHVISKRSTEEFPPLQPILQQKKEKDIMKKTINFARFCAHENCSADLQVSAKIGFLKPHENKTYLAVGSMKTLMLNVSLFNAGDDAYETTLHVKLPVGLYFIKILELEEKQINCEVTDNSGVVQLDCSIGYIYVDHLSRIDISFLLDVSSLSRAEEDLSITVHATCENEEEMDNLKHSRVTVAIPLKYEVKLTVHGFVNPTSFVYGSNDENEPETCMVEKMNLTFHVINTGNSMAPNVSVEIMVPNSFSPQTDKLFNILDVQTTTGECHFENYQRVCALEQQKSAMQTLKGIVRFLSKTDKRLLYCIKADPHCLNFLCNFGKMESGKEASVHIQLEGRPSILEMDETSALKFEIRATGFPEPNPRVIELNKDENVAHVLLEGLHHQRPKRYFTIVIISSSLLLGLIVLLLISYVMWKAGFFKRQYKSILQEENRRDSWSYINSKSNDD
AP-2 complex subunit beta (Homo sapiens), sequence (P63010 whole entry, looked up, the tested form may be a part, one chain of several): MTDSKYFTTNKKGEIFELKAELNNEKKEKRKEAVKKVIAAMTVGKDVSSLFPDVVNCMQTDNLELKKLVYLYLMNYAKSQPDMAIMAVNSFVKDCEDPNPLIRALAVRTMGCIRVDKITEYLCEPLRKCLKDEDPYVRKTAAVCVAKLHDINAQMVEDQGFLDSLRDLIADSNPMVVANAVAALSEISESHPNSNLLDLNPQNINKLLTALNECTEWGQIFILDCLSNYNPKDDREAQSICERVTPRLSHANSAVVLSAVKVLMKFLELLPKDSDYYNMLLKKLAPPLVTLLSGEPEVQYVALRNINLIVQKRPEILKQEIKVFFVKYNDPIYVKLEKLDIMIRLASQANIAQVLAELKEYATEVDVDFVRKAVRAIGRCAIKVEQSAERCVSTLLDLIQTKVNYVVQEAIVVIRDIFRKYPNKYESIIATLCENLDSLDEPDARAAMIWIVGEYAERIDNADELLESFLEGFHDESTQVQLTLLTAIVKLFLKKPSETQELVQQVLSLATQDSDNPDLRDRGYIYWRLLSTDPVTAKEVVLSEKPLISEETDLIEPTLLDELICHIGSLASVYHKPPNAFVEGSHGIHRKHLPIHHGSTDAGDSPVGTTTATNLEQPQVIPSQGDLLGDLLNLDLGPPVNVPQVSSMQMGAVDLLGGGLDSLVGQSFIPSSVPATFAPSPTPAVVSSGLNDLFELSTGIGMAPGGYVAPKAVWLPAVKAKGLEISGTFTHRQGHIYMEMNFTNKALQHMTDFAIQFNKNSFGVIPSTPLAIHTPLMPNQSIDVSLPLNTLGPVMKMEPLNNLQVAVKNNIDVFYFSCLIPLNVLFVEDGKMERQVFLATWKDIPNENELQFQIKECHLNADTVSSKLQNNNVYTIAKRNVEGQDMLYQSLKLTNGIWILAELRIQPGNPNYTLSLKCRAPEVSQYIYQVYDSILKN
ATP-binding cassette sub-family B member 6 (Homo sapiens), sequence (Q9NP58 whole entry, looked up): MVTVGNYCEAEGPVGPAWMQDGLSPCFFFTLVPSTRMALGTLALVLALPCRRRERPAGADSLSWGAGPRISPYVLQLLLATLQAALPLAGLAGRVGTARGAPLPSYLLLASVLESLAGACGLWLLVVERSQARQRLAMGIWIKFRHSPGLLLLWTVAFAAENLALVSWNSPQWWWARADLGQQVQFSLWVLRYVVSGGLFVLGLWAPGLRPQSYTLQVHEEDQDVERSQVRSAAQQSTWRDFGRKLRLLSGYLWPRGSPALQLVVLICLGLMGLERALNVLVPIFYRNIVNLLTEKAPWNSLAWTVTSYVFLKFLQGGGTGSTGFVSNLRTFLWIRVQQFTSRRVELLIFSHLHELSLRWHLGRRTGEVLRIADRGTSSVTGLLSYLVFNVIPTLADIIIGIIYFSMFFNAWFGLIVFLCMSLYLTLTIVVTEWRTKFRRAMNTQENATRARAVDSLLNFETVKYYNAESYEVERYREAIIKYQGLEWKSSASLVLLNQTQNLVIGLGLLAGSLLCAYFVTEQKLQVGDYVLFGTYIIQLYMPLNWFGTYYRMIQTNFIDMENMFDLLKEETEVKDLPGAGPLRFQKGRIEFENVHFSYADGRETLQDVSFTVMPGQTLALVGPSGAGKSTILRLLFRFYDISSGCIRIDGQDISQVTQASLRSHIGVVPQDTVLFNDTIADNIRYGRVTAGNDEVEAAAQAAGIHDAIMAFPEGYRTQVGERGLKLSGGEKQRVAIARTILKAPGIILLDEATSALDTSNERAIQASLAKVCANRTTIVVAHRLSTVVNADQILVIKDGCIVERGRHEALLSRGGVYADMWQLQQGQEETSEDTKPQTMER
Beta-adrenergic receptor kinase 1 (Homo sapiens), sequence (P25098 whole entry, looked up): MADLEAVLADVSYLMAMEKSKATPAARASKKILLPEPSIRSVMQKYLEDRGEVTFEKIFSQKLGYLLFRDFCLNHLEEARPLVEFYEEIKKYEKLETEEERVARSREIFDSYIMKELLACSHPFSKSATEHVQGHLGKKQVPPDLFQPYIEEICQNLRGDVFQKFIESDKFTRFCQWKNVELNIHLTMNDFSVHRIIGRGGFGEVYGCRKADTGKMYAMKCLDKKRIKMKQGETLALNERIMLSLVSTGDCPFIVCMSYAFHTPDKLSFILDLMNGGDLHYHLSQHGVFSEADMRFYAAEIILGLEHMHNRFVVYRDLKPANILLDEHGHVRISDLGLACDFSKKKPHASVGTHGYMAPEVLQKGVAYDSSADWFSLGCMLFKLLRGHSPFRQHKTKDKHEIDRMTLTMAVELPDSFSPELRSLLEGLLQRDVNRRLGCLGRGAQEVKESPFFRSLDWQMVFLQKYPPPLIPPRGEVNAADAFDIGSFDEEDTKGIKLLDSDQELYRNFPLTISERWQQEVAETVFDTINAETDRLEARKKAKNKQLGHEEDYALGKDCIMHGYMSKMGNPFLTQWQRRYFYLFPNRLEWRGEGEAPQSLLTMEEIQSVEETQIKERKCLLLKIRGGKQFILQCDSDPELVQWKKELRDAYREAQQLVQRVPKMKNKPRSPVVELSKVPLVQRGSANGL
Beta-2 adrenergic receptor (Homo sapiens), sequence (P07550 whole entry, looked up): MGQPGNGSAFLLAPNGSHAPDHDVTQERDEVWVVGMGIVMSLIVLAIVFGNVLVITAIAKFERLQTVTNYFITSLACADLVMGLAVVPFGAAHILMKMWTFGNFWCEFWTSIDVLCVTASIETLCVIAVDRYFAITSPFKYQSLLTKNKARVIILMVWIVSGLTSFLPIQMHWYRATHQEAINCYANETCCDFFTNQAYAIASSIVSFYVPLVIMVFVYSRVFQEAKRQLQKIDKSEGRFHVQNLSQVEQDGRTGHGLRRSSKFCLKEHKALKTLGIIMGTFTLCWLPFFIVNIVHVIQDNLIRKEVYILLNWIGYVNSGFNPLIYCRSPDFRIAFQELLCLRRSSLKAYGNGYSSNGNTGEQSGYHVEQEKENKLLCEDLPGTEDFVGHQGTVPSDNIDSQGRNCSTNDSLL

For the compound `C=CCC1(Cl)C(=O)C(Cl)=C(N2CCOCC2)C1(OC)OC` (stereo not drawn), the percent of DMSO control GFP in assay [1] is 101% (inactive). Besides, the figures for the GFP response vs DMSO in assay [2] and in [4] were 94.1% (inactive) and 99.1% (inactive), respectively. Moreover, in assay [3], the percent response of DMSO control is 108% (inactive). For the same compound, in [5], the GFP response, % of DMSO was 95.2% (inactive). In [6], this compound yielded a double positive events of 59.1%. Also, in [6], the vesicle binding response was 167% (inactive). Besides, the inhibition in assay [7] is -4.52% (inactive); in assay [11] it was -0.19% (inactive); in assay [15], 8% (inactive). Besides, the superoxide response (% of plate) in assay [8] was 102% (inactive). Moreover, the aptamer binding inhibition in assay [9] is 2% (inactive). The response in [10] was -2.88% (inactive); in [12] it was -0.35% (inactive). Further, the binding (% of control) in assay [13] was 98.9% (inactive). In addition, the efflux inhibition (fraction of control) in assay [14] is -0.21 (inactive). In addition, the differentiation response in [16] was -4% (inactive).

As to `COc1cc2c(cc1NCc1ccc3c(c1)OCO3)oc1ccccc12`, in [1], the percent of DMSO control GFP is 99.6% (inactive). For the same compound, the GFP response vs DMSO was 133% (inactive) in [2] and 88% (inactive) in assay [4]. Also, the percent response of DMSO control in assay [3] was 112% (inactive). Besides, in assay [5], the GFP response, % of DMSO was 89.4% (inactive). In [6], this compound had a double positive events of 64%. Moreover, the vesicle binding response in [6] is 167% (inactive). Also, the inhibition in [7] is 1.61% (inactive); in assay [11] it was 47.4% (inactive); in assay [15] it was 0% (inactive). Also, in assay [8], the superoxide response (% of plate) is 99.1% (inactive). Besides, in assay [9], the aptamer binding inhibition was 0% (inactive). Besides, the response in [10] was 4.3% (inactive); in assay [12] it was 8.06% (inactive). Also, the binding (% of control) in assay [13] is 103% (inactive). For the same compound, in assay [14], the efflux inhibition (fraction of control) was 0.37 (inactive). The differentiation response in [16] is 8.19% (inactive).

`COc1ccc(O)c(C2=Nc3ccccc3N=C(c3ccccc3)C2)c1`: in [1], the percent of DMSO control GFP was 94.6% (inactive). The values for the GFP response vs DMSO in assay [2] and in assay [4] were 126% (inactive) and 71.5% (inactive), respectively. Further, the percent response of DMSO control in assay [3] is 116% (inactive). Moreover, in [5], the GFP response, % of DMSO is 85.2% (inactive). The compound further showed a double positive events in assay [6] of 58.3%. The vesicle binding response in assay [6] is 139% (inactive). For the same compound, the inhibition is -10% (inactive) in assay [7], 13% (inactive) in assay [11] and 12% (inactive) in assay [15]. In addition, in [8], the superoxide response (% of plate) was 96.7% (inactive). The aptamer binding inhibition in assay [9] is 4% (inactive). Besides, the figures for the response in assay [10] and in [12] were -11.7% (inactive) and -3.39% (inactive), respectively. In assay [13], the binding (% of control) is 96.9% (inactive). In addition, the efflux inhibition (fraction of control) in assay [14] was 0.34 (inactive). Also, the differentiation response in [16] is 2.46% (inactive).

On to `COc1ccc(-c2c[n+](CC(=O)OC3CC(C)CCC3C(C)C)c3n2CCC3)cc1` (stereo not drawn), for which the percent of DMSO control GFP in assay [1] is 99.5% (inactive). The values for the GFP response vs DMSO in assay [2] and in assay [4] were 105% (inactive) and 97% (inactive), respectively. The percent response of DMSO control in assay [3] was 102% (inactive). The GFP response, % of DMSO in assay [5] is 98.6% (inactive). The compound also had a double positive events in assay [6] of 57.8%. In addition, the vesicle binding response in assay [6] is 42.8% (inactive). For the same compound, the inhibition in [7] was 5.61% (inactive); in [11], -5.29% (inactive); in assay [15], 6% (inactive). Moreover, the superoxide response (% of plate) in [8] is 97.3% (inactive). For the same compound, in assay [9], the aptamer binding inhibition is -6% (inactive). Also, the response in assay [10] is -0.25% (inactive); in assay [12] it was 8.78% (inactive). Also, the binding (% of control) in assay [13] is 108% (inactive). In addition, in [14], the efflux inhibition (fraction of control) is 0.28 (inactive). In addition, the differentiation response in [16] is -3.11% (inactive).
